Measured values from PubChem BioAssay (NCATS).
Inconclusive results are not listed. Entries that show only a call come without a potency. Calls of active or inactive are those of the source. Calls come from the whole dose curve; as a rule, active = well fitted curve in the direction sought with a large enough effect; inconclusive = small, poorly fitted or top-dose-only effect, or another doubt; inactive = no such curve, though single readings can be large; an effect the other way counts as inactive or inconclusive.

Molecular target: Aldehyde dehydrogenase, mitochondrial (Homo sapiens) (UniProt P05091)
Assay: qHTS for Inhibitors of the Aldehyde Dehydrogenase Family (ALDH2) Primary screen (AID 2061308); note: nearly all actives have a fitted effect of over 55% in size
Conditions: ALDH2 enzyme inhibition qHTS, 1536-well; series mostly up to 56 µM

| SMILES | Potency |
| --- | --- |
| Fc1ccc(-c2noc(CCCCSc3nnc(-c4cccc5ccccc45)o3)n2)cc1 | inactive |
| CC1=C(C(=O)NC2CCCCC2)C(c2ccccc2Br)N=C(Nc2nc3ccccc3o2)N1 (stereo not given) | inactive |
| O=C(CSc1nc2ccccc2[nH]1)N1CCOCC1 | inactive |
| Cc1cc2c(s1)c1cnn(Cc3c(F)cccc3C(F)(F)F)c(=O)c1n2C | inactive |
| c1nc(NCC2CCCC2)c2cc(-c3ccc4c(c3)OCO4)ccc2n1 | inactive |
| Cc1cccc(C)c1OCc1cccc(C2Nc3ccccc3C(=O)N2Cc2ccco2)c1 (stereo not given) | inactive |
| CC(=O)c1ccc(O[C@@H]2O[C@H](CO)[C@@H](O)[C@H](O)[C@H]2O)cc1 | inactive |
| Cc1ccc(S(=O)(=O)Nc2ccccc2CNc2nc(-c3ccccc3)cs2)cc1 | inactive |
| COc1ccc(C2=Nn3c(nnc3-c3cccc(OC)c3OC)SC2)cc1OC | inactive |
| Cn1nnnc1Sc1ncnc2scc(-c3ccc(Cl)cc3)c12 | inactive |
| CCCn1c(-c2ccc(F)cc2)nc2c(NCCCN3CCCCC3C)nc(C)nc21 (stereo not given) | inactive |
| COc1cc(OC)cc(-c2nnc3n2N=C(c2ccccc2OC)CS3)c1 | inactive |
| Cn1cc2ccc(-c3ccc4ncnc(NCc5cccs5)c4c3)cc2n1 | inactive |
| CN(C)c1oc(-c2cccc3ccccc23)nc1C#N | inactive |
| CC(=O)Nc1sc2c(c1-c1nc3ccccc3s1)CC(C)NC2 (stereo not given) | inactive |
| O=S(=O)(Nc1ccc2ccccc2c1)c1ccc(NCc2cccc(Cl)c2O)cc1 | inactive |
| O=C(Nc1ccc(S(=O)(=O)Nc2nccs2)cc1)[C@@H]1CC[C@H](C(=O)c2ccccc2)C1 | inactive |
| COc1ccccc1C1=Nn2c(nnc2-c2ccccc2O)SC1 | inactive |
| O=C1CCCC2=C1C(c1cccc(C(F)(F)F)c1)N=C(Nc1nc3ccccc3o1)N2 (stereo not given) | inactive |
| Cc1cc(NC(=O)Nc2cccc(-c3ccncc3)n2)ccc1Br | inactive |

| SMILES | Potency |
| --- | --- |
| Cc1cccc(Nc2nn3c(=O)c4ccccc4nc3s2)c1 | inactive |
| CN1CC[C@@H](c2c(O)cc(O)c3c(=O)cc(-c4ccc(C(F)(F)F)cc4Cl)oc23)[C@@H]1CO | inactive |
| Cc1cnc(-c2ccccc2C(C)C)nc1NCc1ccc(-c2ccnc(C(F)(F)F)c2)cc1 | inactive |
| CCC(=O)NC(c1ccco1)c1cc(Cl)c2cccnc2c1O (stereo not given) | inactive |
| Cc1ccc(-c2cc(C(=O)Nc3ccccc3C)c3ccccc3n2)cc1C | inactive |
| CCCn1c(C)nc2c(NCCCN3CCCCC3C)nc(C)nc21 (stereo not given) | inactive |
| O=S1(=O)N=C(Oc2ccc(C(F)(F)F)cc2)c2ccccc21 | inactive |
| Brc1cnc2nc(SCc3ccccc3)[nH]c2c1 | inactive |
| N[C@H](Cc1ccccc1)C(=O)Nc1ccc(Cl)cc1C(=O)c1ccc[nH]1 | inactive |
| COc1cc(O)c(C(CC(=O)N2CCC(Cc3ccccc3)CC2)c2ccc(OC)c(OC)c2)c(OC)c1 (stereo not given) | inactive |
| COc1ccccc1OC1=NS(=O)(=O)c2ccccc21 | inactive |
| O=C(CSc1nnc(-c2cccc([S+](=O)([O-])N3CCCC3)c2)n1-c1ccccc1)Nc1cccc(F)c1 | inactive |
| CN(CCC1CCCO1)c1ncnc2ccc(-c3ccc4c(c3)OCO4)cc12 (stereo not given) | inactive |
| COc1cccc(C2c3c(ncn(-c4ccc(C#N)cc4)c3=N)Oc3ccc4ccccc4c32)c1 (stereo not given) | inactive |
| N=c1c2c(ccn1CCc1ccccc1)Oc1ccc3ccccc3c1C2c1ccccc1 (stereo not given) | inactive |
| O=C(Oc1cccnc1)c1cccs1 | inactive |
| O=C(CSc1nnc(-c2cccc(S(=O)(=O)N3CCCC3)c2)n1-c1ccccc1)Nc1ccc(Cl)cc1 | inactive |
| NC(=O)C1CCN(c2nc(-c3cccc4ccccc34)cs2)CC1 | inactive |
| O=c1c2ccccc2nc2sc(NCc3ccc(Oc4ccccc4)cc3)nn12 | inactive |
| CC(=O)Nc1ccc(NC(=O)c2cnn3c(C)cc(C)nc23)cc1 | inactive |

Molecular target: Retinaldehyde dehydrogenase 3 (Homo sapiens) (UniProt P47895)
Assay: qHTS for Inhibitors of the Aldehyde Dehydrogenase Family (ALDH1A3) Primary screen (AID 2061315)
Conditions: ALDH inhibition qHTS; series mostly up to 56 µM

| SMILES | Potency |
| --- | --- |
| Fc1ccc(-c2noc(CCCCSc3nnc(-c4cccc5ccccc45)o3)n2)cc1 | inactive |
| CC1=C(C(=O)NC2CCCCC2)C(c2ccccc2Br)N=C(Nc2nc3ccccc3o2)N1 (stereo not given) | inactive |
| O=C(CSc1nc2ccccc2[nH]1)N1CCOCC1 | inactive |
| Cc1cc2c(s1)c1cnn(Cc3c(F)cccc3C(F)(F)F)c(=O)c1n2C | inactive |
| c1nc(NCC2CCCC2)c2cc(-c3ccc4c(c3)OCO4)ccc2n1 | inactive |
| Cc1cccc(C)c1OCc1cccc(C2Nc3ccccc3C(=O)N2Cc2ccco2)c1 (stereo not given) | inactive |
| CC(=O)c1ccc(O[C@@H]2O[C@H](CO)[C@@H](O)[C@H](O)[C@H]2O)cc1 | inactive |
| Cc1ccc(S(=O)(=O)Nc2ccccc2CNc2nc(-c3ccccc3)cs2)cc1 | inactive |
| COc1ccc(C2=Nn3c(nnc3-c3cccc(OC)c3OC)SC2)cc1OC | inactive |
| Cn1nnnc1Sc1ncnc2scc(-c3ccc(Cl)cc3)c12 | inactive |
| CCCn1c(-c2ccc(F)cc2)nc2c(NCCCN3CCCCC3C)nc(C)nc21 (stereo not given) | inactive |
| COc1cc(OC)cc(-c2nnc3n2N=C(c2ccccc2OC)CS3)c1 | inactive |
| Cn1cc2ccc(-c3ccc4ncnc(NCc5cccs5)c4c3)cc2n1 | inactive |
| CN(C)c1oc(-c2cccc3ccccc23)nc1C#N | inactive |
| CC(=O)Nc1sc2c(c1-c1nc3ccccc3s1)CC(C)NC2 (stereo not given) | inactive |
| O=S(=O)(Nc1ccc2ccccc2c1)c1ccc(NCc2cccc(Cl)c2O)cc1 | inactive |
| O=C(Nc1ccc(S(=O)(=O)Nc2nccs2)cc1)[C@@H]1CC[C@H](C(=O)c2ccccc2)C1 | inactive |
| COc1ccccc1C1=Nn2c(nnc2-c2ccccc2O)SC1 | inactive |
| O=C1CCCC2=C1C(c1cccc(C(F)(F)F)c1)N=C(Nc1nc3ccccc3o1)N2 (stereo not given) | inactive |
| Cc1cc(NC(=O)Nc2cccc(-c3ccncc3)n2)ccc1Br | inactive |

| SMILES | Potency |
| --- | --- |
| Cc1cccc(Nc2nn3c(=O)c4ccccc4nc3s2)c1 | inactive |
| CN1CC[C@@H](c2c(O)cc(O)c3c(=O)cc(-c4ccc(C(F)(F)F)cc4Cl)oc23)[C@@H]1CO | inactive |
| Cc1cnc(-c2ccccc2C(C)C)nc1NCc1ccc(-c2ccnc(C(F)(F)F)c2)cc1 | inactive |
| CCC(=O)NC(c1ccco1)c1cc(Cl)c2cccnc2c1O (stereo not given) | inactive |
| Cc1ccc(-c2cc(C(=O)Nc3ccccc3C)c3ccccc3n2)cc1C | inactive |
| CCCn1c(C)nc2c(NCCCN3CCCCC3C)nc(C)nc21 (stereo not given) | inactive |
| O=S1(=O)N=C(Oc2ccc(C(F)(F)F)cc2)c2ccccc21 | inactive |
| Brc1cnc2nc(SCc3ccccc3)[nH]c2c1 | inactive |
| N[C@H](Cc1ccccc1)C(=O)Nc1ccc(Cl)cc1C(=O)c1ccc[nH]1 | inactive |
| COc1cc(O)c(C(CC(=O)N2CCC(Cc3ccccc3)CC2)c2ccc(OC)c(OC)c2)c(OC)c1 (stereo not given) | inactive |
| COc1ccccc1OC1=NS(=O)(=O)c2ccccc21 | inactive |
| O=C(CSc1nnc(-c2cccc([S+](=O)([O-])N3CCCC3)c2)n1-c1ccccc1)Nc1cccc(F)c1 | inactive |
| CN(CCC1CCCO1)c1ncnc2ccc(-c3ccc4c(c3)OCO4)cc12 (stereo not given) | inactive |
| COc1cccc(C2c3c(ncn(-c4ccc(C#N)cc4)c3=N)Oc3ccc4ccccc4c32)c1 (stereo not given) | inactive |
| N=c1c2c(ccn1CCc1ccccc1)Oc1ccc3ccccc3c1C2c1ccccc1 (stereo not given) | inactive |
| O=C(Oc1cccnc1)c1cccs1 | inactive |
| O=C(CSc1nnc(-c2cccc(S(=O)(=O)N3CCCC3)c2)n1-c1ccccc1)Nc1ccc(Cl)cc1 | inactive |
| NC(=O)C1CCN(c2nc(-c3cccc4ccccc34)cs2)CC1 | inactive |
| O=c1c2ccccc2nc2sc(NCc3ccc(Oc4ccccc4)cc3)nn12 | inactive |
| CC(=O)Nc1ccc(NC(=O)c2cnn3c(C)cc(C)nc23)cc1 | inactive |
